# Only some compounds are listed: those with a hit (about 4.7% of all), similar ones and a draw of the others.
# TRHR PAM = allosteric enhancers of human TRH receptor | P34981 | enhancement, % at 2 µM | 360,000 compounds, 0.66% hits | TRHR cells, fluo-8 calcium fluorescence, EC20 TRH enhancement | AID 493056; in the data active = enhancement above about 30%; note: 0% is about no effect
#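 Enhancer read-out: after compound pinning and an initial kinetic agonist-mode read, an EC20 of TRH (10 nM final) was injected and fluo-8 calcium signal (Ex 480/Em 530) followed at 1 s/cycle for 100 cycles in TRHR-expressing cells.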
# TRHR ag = activates the human TRH receptor. P34981. TRHR cells, calcium flux fluo-8, FDSS agonist mode. activation, % at 2 µM. 360,000 compounds, 0.18% hits. AID 493084; note: 0% is about no effect
#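 Agonist-mode FDSS calcium read (Ex 480/Em 530, 1 s cycles) in 1536-well TRHR cells with fluo-8 dye, after 10-cycle baseline and 23 nL compound addition; TRH at EC20 (10 nM final) added afterwards for the enhancer phase.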
# D1 ag = agonists of human D1 dopamine receptor; P21728; HEK293 T-REx D1 cells, calcium flux, agonist mode; activation, % at 2 µM; 360,000 compounds, 1% hits; AID 504660; note: 0% is about no effect
# Target sequence (P21728 whole entry, looked up): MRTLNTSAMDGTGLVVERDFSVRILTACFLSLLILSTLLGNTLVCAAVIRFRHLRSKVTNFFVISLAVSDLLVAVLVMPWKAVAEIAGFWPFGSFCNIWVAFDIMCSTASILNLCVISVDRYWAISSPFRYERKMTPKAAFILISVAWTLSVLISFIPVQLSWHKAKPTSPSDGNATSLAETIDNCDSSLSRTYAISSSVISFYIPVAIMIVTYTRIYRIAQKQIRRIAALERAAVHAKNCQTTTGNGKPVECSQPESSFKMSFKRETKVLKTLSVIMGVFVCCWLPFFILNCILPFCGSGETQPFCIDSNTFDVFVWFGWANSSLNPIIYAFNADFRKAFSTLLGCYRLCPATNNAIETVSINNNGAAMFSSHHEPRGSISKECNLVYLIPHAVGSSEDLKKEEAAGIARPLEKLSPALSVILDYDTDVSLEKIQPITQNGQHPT
#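 Agonism was scored from calcium flux recorded over 180 s (1 read/s) after pintool compound addition, following a 10-cycle baseline. Cells were inducible force-coupled HEK293 TREx D1, plated overnight at 30 C and loaded with no-wash calcium dye.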
# D1 potentiator = human D1 dopamine receptor positive modulation; AID 504651; 360,000 compounds, 0.036% hits; potentiation, % at 10 µM; HEK293 TREx D1 cells, calcium flux, dopamine EC20 potentiation; P21728; in the data active = potentiation above about 30%; note: 0% is about no effect
# D1 antag = blocks dopamine activation of the human D1 receptor; P21728; HEK293 TREx D1 cells, calcium flux, dopamine EC80; active compounds read low; activity change, negative = inhibition, % at 10 µM; 360,000 compounds, 3.2% hits; AID 504652; in the data active = activity change below about -30%; note: % is set by controls: 0 for no effect and ±100 for the full control effect
#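 Tetracycline-induced HEK293 Trex D1 cells, force-coupled to calcium, dye-loaded; compounds added and read 180 s, then EC80 dopamine added and calcium flux tracked kinetically another 180 s.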
# * marks the source's active call; other numbers are inactive results; ! = a repeat was not active. Cut-off read from the data, not from the text of the source, unless noted: active = activation above about 30%; inactive = the rest.
SMILES,TRHR PAM,TRHR ag,D1 ag,D1 potentiator,D1 antag
O=C(Nc1cccc(-n2cnnn2)c1)c1ccc(C(F)(F)F)cc1,7.5,0.7,3.9,-4.2,-32.2*
O=C(Nc1c2c(nc3ccccc13)CCCC2)c1ccccc1Cl,-2.7,1.1,-0.3,-8.3,7.4
Cc1nc2sc(C)c(C)n2c(=O)c1S(=O)(=O)N1CCN(c2ccccc2F)CC1,34.9*,0.0,3.6,-4.6,-29.4
O=C(CN1CCN(Cc2ccc(Cl)cc2)C1=O)NCCCN1CCN(c2ccc(F)cc2)CC1,10.5,-0.7,4.3,-3.4,-9.8
COc1ccc(NCc2cc3cc4c(cc3n(CC(=O)Nc3ccc(C)c(C)c3)c2=O)OCO4)cc1,-1.1,2.5,19.2,-0.3,-3.4
COc1ccc(-c2ccc(C(=O)O)c(=O)[nH]2)cc1,-2.7,0.0,5.3,-2.5,-30.1*
Cc1ccc2c(c1)-c1nc(-c3ccccc3)cc(-c3ccccc3)c1CO2,2.6,-0.2,-1.2,-0.6,-6.1
Cc1cc(=O)oc2cc(OCCSCCN3CCCCC3)ccc12,-0.9,0.0,1.1,-4.2,-37.1*
CN(C)CCCN(C(=O)COc1ccccc1)c1nc2c(F)cccc2s1,31.9*,0.9,1.3,3.4,24.4
CC(=O)c1cccc(NS(=O)(=O)c2cc3c(cc2C)n(C)c(=O)c(=O)n3C)c1,20.2,0.3,0.2,3.2,-11.0
Cc1ccc(NC2=C/C(=N/S(=O)(=O)c3cccs3)c3ccccc3C2=O)cc1C,20.0,1.8,-1.6,0.5,-45.3*
CC(C)C(C(=O)NC(C)(C)C)N1C(=O)c2ccccc2C1=O (configuration not stated),-3.7,-0.2,1.4,-9.8,9.4
N#Cc1c2ccc(OCC(=O)NCc3ccco3)cc2n2ccccc12,-5.0,12.7,8.3,-1.1,-7.7
CCN(CC)CCCNC(=O)Cc1csc2nc(-c3ccc(Cl)cc3)cn12,8.3,0.8,0.1,-2.1,2.0
CCOc1cc(N2CCOCC2)c(OCC)cc1NC(=O)C1CCCC1,27.2,0.1,4.7,-3.9,8.6
CCc1ccc(N/C(SCc2ccccc2C)=C(/C#N)C(=O)NCc2ccco2)cc1,-2.7,2.9,30.0*,-4.2,-30.3*
CN(C)C(=O)N1CCC(C(=O)NCc2ccc(F)cc2)CC1,-1.2,-0.2,2.5,-4.6,-0.7
O=C(Nc1ccc2c(c1)CCCN2C(=O)c1cccs1)c1cccc(F)c1,-16.4,-0.1,6.5,-4.9,-36.4*
C/C(=N\Nc1ccc([N+](=O)[O-])cc1)c1cc2ccccc2o1,8.8,17.3,59.5*,-11.8,-30.2*
Cc1ccc(C)c(NC(=O)c2nnn(CC(=O)Nc3cccc(C)c3C)c2N)c1,5.0,1.5,1.4,0.6,2.7
COc1ccc(NC(=O)CC2SC(=Nc3ccccc3)NC2=O)cc1 (configuration not stated),1.3,0.2,0.9,-2.1,4.6
CCCN1CCN(CCCNC(=O)c2cc3c(s2)-c2c(C)cccc2OC3)CC1,-1.8,0.5,5.2,-10.4,-38.1*!
Fc1cccc(Nc2ncnc3c2cnn3-c2ccccc2)c1,2.4,1.2,2.7,-12.6,-13.5
COc1ccc(/C=N/NC(=O)CNS(=O)(=O)c2ccccc2)cc1,6.4,-0.3,0.3,-6.2,-38.4*
CCNc1ccc(-c2nc(-c3ccco3)no2)cc1[N+](=O)[O-],-13.2,0.2,3.0,-0.5,0.7
SMILES,TRHR PAM,TRHR ag,D1 ag,D1 potentiator,D1 antag
CCNC(=S)NNC(=O)c1csc(C(C)C)c1,3.1,-0.1,-0.9,15.3,10.6
CN(C)CCNC(=O)c1ccc(COc2ccc(Cl)cc2Cl)cc1,-6.0,15.0,94.6*,-18.4,-64.4*
CC1=NN(C(=O)c2ccc(Br)cc2)C(O)(C(F)(F)OC(F)(F)F)C1 (configuration not stated),-3.0,0.4,5.5,0.5,-13.9
Cc1cc(NC(=O)CN2C(=O)C(C)(C)c3ccccc32)ccc1Br,-4.6,0.2,1.6,-3.0,-23.7
O=C(O)CCCCCNC(=O)CCn1cnc2ccccc2c1=O,-1.9,0.1,0.9,-13.0,-50.6*
C/C(=N/Nc1ccnc2cc(Cl)ccc12)c1ccc(N)cc1,-3.0,-0.8,11.5,-8.0,-41.9*
CCOC(=O)c1c(C)[nH]c(C(=O)COC(=O)CN2C(=O)C3CCCCC3C2=O)c1C (configuration not stated),31.3*,0.4,5.7,1.4,-15.8
COC(=O)c1cc(=O)n(CCc2ccccc2)c(=Nc2ccc(F)cc2)s1,9.9,1.6,0.1,3.9,-16.3
CCCOc1ccc(NC(=O)CC2C(=O)N(c3cccc(OC)c3)C(=O)N2CCc2ccncc2)cc1 (configuration not stated),-1.4,-0.5,1.4,0.4,-10.4
COCCCOc1ccnc(CS(=O)c2nc3ccccc3[nH]2)c1C (configuration not stated),-8.0,0.1,2.1,0.8,-4.1
O=C(NCc1cc(C(F)(F)F)cc(C(F)(F)F)c1)C1CC(c2cccc([N+](=O)[O-])c2)=NO1 (configuration not stated),9.8,-1.1,9.1,-8.8,-54.4*
Cc1oc(-c2cccc(Cl)c2)nc1CN1CCC(C(=O)NCc2ccc(F)cc2)CC1,3.3,0.0,54.2*,-3.4,-17.2
Cc1ccc(Sc2cnn(-c3ccccc3)c(=O)c2Cl)cc1,-7.6,-0.4,3.5,1.2,-20.4
COc1ccc(CCNCC(O)Cn2c3ccccc3c3ccccc32)cc1OC (configuration not stated),-7.0,1.8,55.3*,-4.8,-18.9
C=CCN1C(=O)/C(=C/c2ccc(N(C)C)cc2)S/C1=N\c1nnc(CC)s1,6.6,52.7*,167.3*,2.5,-27.0
CC(=O)c1ccc(NC(=O)CSC2=Nc3ccccc3N=C(c3ccc(F)cc3)C2)cc1,2.0,1.2,2.7,-0.8,-12.0
CCCCCCC1CCC(C(=O)Nn2c(C)nc3ccccc3c2=O)CC1 (configuration not stated),-2.2,2.0,1.7,-2.2,8.0
Cc1ccc2c(c1)N(C(=O)C1CCN(S(=O)(=O)c3c(C)noc3/C=C/c3ccccc3F)CC1)CCO2,-5.9,0.6,10.1,-0.1,-38.6*
C=CCN1C(=O)/C(=C/c2ccc(O)c(OC)c2)S/C1=N/c1nccs1,5.2,72.0*,129.7*,6.7,-2.6
CCCCC(=O)Nc1ccnc(-c2cccnc2)n1,0.6,0.2,220.4*,-2.4,-86.4*
COC(=O)C1=NN(C(=O)c2ccc(Br)cc2)C(O)(C(C)(C)C)C1 (configuration not stated),-8.4,8.9,31.6*,0.8,-5.0
CC(C)[C@H](NC(=O)C1CCN(S(=O)(=O)c2ccccc2)CC1)C(=O)NCc1ccccc1,-6.2,0.0,2.2,-2.9,-44.7*
CCCCNC(=O)c1ccc2c(=O)n(-c3ccccc3)c(=O)[nH]c2c1,-0.1,0.3,1.4,-1.6,-64.5*
CC(=O)c1c(C)[nH]c(C(=O)N2c3ccccc3CC2C)c1C (configuration not stated),-1.4,0.1,2.6,-0.7,-41.2*
COc1cccc(Cn2c(C)c(CNCc3cccc(C)c3)c(C(=O)O)c2C)c1,8.4,-1.6,-0.3,0.3,2.1

# Compound activity: PubChem, National Center for Advancing Translational Sciences (NCATS)
